The test system of the experiment is VDR:RXRa (NR concentration 270 nM, RXRa partner concentration 90 nM). Briefly: PBM binding z-score (relative to random genomic background probes); higher = stronger binding; sequences stand for … in GC…GCGATTGACAGCGTAGAATGAAGG
The procedure:
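Protein-binding microarray (Agilent 4x180K custom design, double-stranded 60-nt probes: 5' GC cap, 34-nt variable region, 24-nt constant primer region; full probe sequence given). Purified or IVT nuclear receptor:RXRα heterodimers (3:1 NR:RXRα, mostly 270:90 nM) or homodimers were incubated for 1 h in PBS with 2% milk and no ligand, then detected with Alexa488 antibodies. Fluorescence from o1-orientation probes (~5 replicates averaged) was converted to z-scores against 500 random hg19 background probes. Variable regions are seed direct-repeat (DR0–DR5) sites, all their single-nucleotide variants and half-site ablations.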
The sequence TCATATAGGTAAAGGTGAAAGTCGAACGATATGA displayed a PBM binding z-score of 0.971.
For the sequence CAAACTAGGTGAAGAGGTCAAAGTCCGCTTCCCG, the PBM binding z-score was 4.67.
Then ACTAGCAGGCCAAGATTGGGTCACTCAAACAAAG, with 0.16; and CTTTACGGGTCACTGACAGGTTATAGCATTTGGA, with 3.94; and GCTAGTTGGTCAGTAAAAGGTCACACGCCGGTCG, with 3.87.
Then ATCTCTAGGTAACAAGTTCAGTGGAAGAGAGGAC, with 2.
Then ATCGAAAGGTTGACGAGGTGAGTATACACCGTTT, with 2.71.
CGAGCGAGGGCATGAGTTGATAGCAAATGCCGAT: the PBM binding z-score was determined as 1.3.
Then CGAACTAGGTCAAGAACAGTGAATCTCCGCACGC, with 1.04.
The figure for CGTCCAAGGTCAAAAGTCAGTGAAGAGATGACGG is 3.74; for ACGATTAGTTGACTTAGGGCAACCGATACGACGC it is 0.161; for CCGACTGGGGGAAGGTTACCATAACGCACAGCCA it is 0.558.
As to CCGACTGGGGCAGAAAGCTTACCATACCATCCGG, the PBM binding z-score is -0.904.
The figure for CGTCCAAGGTCAGAGAGGACAGTGAATGCCGAGT is 5.85; for CAAACAAGGTCAAGGTCAAAGTCGGTTTGTGCCA it is 6.23; for GGTACGAGGGCATTCGAGTTGATAGCATGGCGAT it is 3.71.
The figure for TCGAGTAGGTTACCAATGGGGTATTCAGCTTTCT is 0.0284.
The figure for TTAGCAAGGTGAAAGGTCGTTGATGCACGCCTTG is 2.93; for TCGAGTAGGTGAGTCGGGGCATTCAGCCAACATA it is 1.68; for CGTCCAAGGTCCAAGGTCAGTGAAGAGATGACGG it is 1.6.
ATCGAAAGGTCGTGAGGAGAGTATACAGAAAGGC returned a PBM binding z-score of 3.11.
Then CGTCCCAGGTCAGAGAGGTCAGTGAATGCCGAGT, with 6.8.
Take ACTAGTTGGTCATCTGAGGTCACACACAATTCGG: the PBM binding z-score came to 5.04.
The figure for GATACAGGGTCAGCTCGAGGCCAGAGTATGGAAA is 3.61.
Then CCGAGTGGGGCAAAGGTTACCATACTCAGTACGA, with 1.49.
The figure for CGAACTAGGTCATCCAGGACAGCGAATACATTGA is 4.63.
Sequence GCATATAGGTAATACAAGGTGACAGTCCGATTGT returned a PBM binding z-score of 0.313.
The figure for TCGAGTAGGTTAGGGGTATTCAGAATGGCGTCGA is 0.154.
Then GCGACTGGGGCAATGCAGGTTACCATAAGGTTGG, with -0.0726; and ATACCAAGGTGATCGTGAGGTCGTTGAGACTAAC, with 2.9; and GCTTGTAGATCAAGGTTAAGATAGACTAAGCTAA, with 0.0807.
TCTATTAGTTAATTAGGGCAACCGAAACAGCGGA registered a PBM binding z-score of 0.823.
Then ACTAGCAGGCCAAGTTTGGGTAACTCAAACAAAG, with -0.517.
In the case of TAGCCTAGGTAATGCGGGCCAGTATAGTGTCGGC, the PBM binding z-score was -0.839.
Then CCTGCTAGGTCAATCGTCAGCTAAAGCAGCTCGC, with 0.744; and ACTTACGGGTCAACGAGGGTATAGCACGCGTATA, with 7.1; and GCGACGGGGGCAAAGCAGGTTACCATAAGGTTGG, with 3.84.
The figure for CGGCCAAGGTCAAGGTCAGTGAAAGAGACTCGAA is 4.68.
Sequence CAAACTAGGTCAAGGTCAAAGTGGGTTTGTGCCA registered a PBM binding z-score of 5.74.
Then GTTGCTAGGTCAACTGATGGTCAGCTAAAGCTCG, with 2.05.

The values are drawn from the supplement of paper PMC6555819.
